Results: PubChem BioAssay AID485297 (National Center for Advancing Translational Sciences (NCATS), 2010)
The campaign covered roughly 320,000 compounds. About 9,100 (2.8%) were called active. Not shown: some 3% with an inconclusive outcome. The list comes from a sample in which actives are over-represented; it also holds similar structures and randomly drawn compounds. A number with no mark means an inactive call. Calls come from the whole dose curve; as a rule, active = well fitted activation curve with a large enough effect; inconclusive = small, poorly fitted or top-dose-only effect; inactive = no such curve, though single readings can be large or run the other way.

test: qHTS Assay for Rab9 Promoter Activators; conditions: Huh7 Rab9 promoter-luciferase reporter, luminescence, 24 h; series mostly up to 9.22 µM; activation, negative = inhibition: at the top concentration; note: nearly all actives have a fitted effect of over 60% in size; for activation, negative = inhibition: % of control where 0% means no effect
In short: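 Using Huh7 cells stably transfected with Rab9 promoter–luciferase, compounds were incubated 24 h at 37 °C, 5% CO2; luciferase luminescence was read 10 min after reagent addition.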
Potency is the fitted concentration of half-maximal effect.

Row | Structure (SMILES) | activation, negative = inhibition | Potency
1 | c1csc(-c2nc(-c3ccncc3)no2)c1 |  | 2.51 µM (active)
2 | O=C(NCCc1ccc(F)cc1)c1ccc2nccnc2c1 |  | 1.12 µM (active)
3 | C=CCn1c(CCNC(=O)c2cccs2)n[nH]c1=S | 2.05% | 
4 | CN(C)c1ccnc(Nc2ccc(F)cc2)c1C#N | 0.525% | 
5 | O=C(Nc1ccc(NC(=O)c2cccs2)cc1)c1ccc2ccccc2c1 | 11.8% | 
6 | CCCC(=O)Nc1ccc2c(c1)nc(CCNC(=O)c1ccco1)n2C | 1.93% | 
7 | O=C(Nc1nnc(-c2ccccc2F)s1)c1ccccc1F |  | 0.708 µM (active)
8 | CC(=O)NS(=O)(=O)c1ccc(NC(=O)C2C3C=CC(C3)C2C(=O)O)cc1 (stereo not drawn) | -3.05% | 
9 | Cc1cccc(NC(=O)c2ccc3ccccc3n2)n1 |  | 3.16 µM (active)
10 | O=C(Cc1ccc(F)cc1)N/N=C/c1ccc2c(c1)OCO2 |  | 2.82 µM (active)
11 | COc1ccc(C(=O)NCC2CCCCC2)cc1S(=O)(=O)N1CCCC1 | 0.873% | 
12 | Cn1c(N)c(C(=O)COC(=O)COc2ccc(Cl)cc2)c(=O)n(C)c1=O | -7.69% | 
13 | COc1ccc(C(=O)Nc2cccc(S(C)(=O)=O)c2)cc1 | -1.5% | 
14 | Cc1ccc2sc(NNC(=O)c3ccc4c(c3)OCCO4)nc2c1C | -6.32% | 
15 | CCCN(CC1CC1)C(=S)NC(=O)c1ccccc1Br | -4.09% | 
16 | COc1cc(OC)cc(C(=O)OCC(=O)Nc2ccc(F)cc2F)c1 | 1.48% | 
17 | CC(=O)Oc1ccc2c(=O)oc(-c3ccc([N+](=O)[O-])cc3)nc2c1 | -3.36% | 
18 | O=C1C=C(c2cc(C(F)(F)F)cc(C(F)(F)F)c2)C[C@@H](c2ccc3c(c2)OCO3)C1 | -9.28% | 
19 | CCn1nnnc1SCC(=O)c1ccc(C)cc1C |  | 3.55 µM (active)
20 | COc1ccc(S(=O)(=O)N2CCN(CC(=O)N3c4ccccc4CC3C)CC2)cc1OC (stereo not drawn) | -4.56% | 
21 | Cc1ccc(C(=O)Nc2nnc(-c3cccs3)s2)cc1C |  | 3.55 µM (active)
22 | O=C(O)CSc1ccc(S(=O)(=O)N2CCCC2)cn1 | 9.49% | 

Row | Structure (SMILES) | activation, negative = inhibition | Potency
23 | COc1ccc(C(=O)NC(=S)Nc2ccc(Cl)cn2)cc1OC | -0.572% | 
24 | Cc1cccc(NS(=O)(=O)c2cccc(C(=O)NNC(=O)c3ccccc3O)c2)c1 | -12.8% | 
25 | Cc1cccc(S(=O)(=O)CC(=O)Nc2nc(-c3ccccc3)cs2)c1 | 7.63% | 
26 | CC1CCCN(C(=O)c2cc(-c3ccco3)nc3ccccc23)C1 (stereo not drawn) | -3.82% | 
27 | Cc1ccsc1C(=O)NC1CCCCC1C (stereo not drawn) | -3.85% | 
28 | Cc1[nH]c2ccccc2c1SCC(=O)Nc1nccs1 |  | 4.47 µM (active)
29 | CC(=O)Nc1ccc(/C=C/C(=O)c2ccccc2)cc1 |  | 3.98 µM (active)
30 | Cc1cc2nc(SCCN3CCOCC3)[nH]c2cc1C |  | 3.55 µM (active)
31 | O=C(Nc1ccc2oc(-c3ccc4ccccc4c3)nc2c1)c1cccs1 |  | 1.26 µM (active)
32 | O=C(CNC(=O)C(c1ccccc1)c1ccccc1)N/N=C\c1ccc2c(c1)OCO2 | 8.43% | 
33 | COc1ccc2nc(NC(=O)[C@@H]3CCCN3C(=O)c3cccs3)sc2c1 | -2.14% | 
34 | COc1cccc(/C=C/C(=O)OCC(=O)N2CCN(c3ccccc3)CC2)c1 | -8.64% | 
35 | COc1ccc(Br)cc1C(=O)NC(=S)Nc1cc(-c2nc3ccccc3[nH]2)ccc1C | -4.21% | 
36 | CN(CC(=O)Nc1ccc(F)cc1)CC(=O)N1CCCCC1 | -1.1% | 
37 | Cc1[nH]n(C)c(=O)c1C(=O)c1c(-c2c(Cl)cccc2Cl)noc1C | -6.11% | 
38 | O=C(c1ccc(Cl)nc1)N1CCN(S(=O)(=O)c2ccc3c(c2)OCCO3)CC1 | 1.05% | 
39 | CC(C)CNC(=O)CC(NCC(C)C)C(=O)O (stereo not drawn) | 1.69% | 
40 | O=C(CSc1nnc(-c2ccco2)n1-c1ccccc1)NCCc1ccccc1 | 0.672% | 
41 | Cc1cc(C)n2nc(C(=O)OCC(=O)N(C)CC(=O)Nc3ccc(F)cc3)nc2n1 | -4.64% | 
42 | Cc1ccc(-c2nc3c(cnn3-c3ccccc3)c(=O)o2)cc1 | -6.29% | 
43 | CN(C)c1nnnn1-c1ccc(Cl)cc1 | 2.01% | 
44 | COc1ccc(-c2noc(-c3ccc(C)cc3)n2)cc1 |  | 2 µM (active)

Row | Structure (SMILES) | activation, negative = inhibition | Potency
45 | COc1cccc(C2=CC(=O)C[C@H](c3ccc(F)cc3)C2)c1OC | -9.93% | 
46 | Cc1ccc(C)c(OCC(=O)NNC(=O)C2CCC2)c1 | -2.73% | 
47 | O=C(Nc1ccc(Cl)cc1)Nc1nnc(/C=C/c2ccccc2)s1 | -6.47% | 
48 | Cc1cccc(-c2noc(-c3ccc(F)cc3)n2)c1 |  | 0.224 µM (active)
49 | CCc1noc(C)c1C(=O)Nc1nc2ccc(OC)cc2s1 | 4.53% | 
50 | Cc1ccc(-c2nc(-c3ccncc3)no2)c(C)c1 |  | 2.51 µM (active)
51 | COc1ccc(C(=O)Nc2ccccc2C(=O)N/N=C/c2ccc(O)c(OC)c2)cc1 | -0.509% | 
52 | COC(=O)c1ccc(NC(=O)Nc2ccc(C)cc2)cc1 | 27.4% | 
53 | CCS(=O)(=O)Nc1cccc(-c2cc(-c3ccccc3)c3cc(C)ccc3n2)c1 | -3.65% | 
54 | CCCN(CC(=O)Nc1ccccc1C)C(=O)c1ccc2[nH]c3c(c2c1)CC(C)CC3 (stereo not drawn) | 1.6% | 
55 | O=C(CNC(=O)c1ccccc1)NCC(=O)OCC(=O)c1ccccc1 | -4.76% | 
56 | COc1ccc([C@H]2CC(=O)C=C(/C=C/c3ccc(Cl)cc3)C2)cc1 | 4.04% | 
57 | Cc1ccc(/C=C/C(=O)OCC(=O)Nc2cccnc2Cl)cc1 | -2.71% | 
58 | Cc1ccc(Cl)cc1NC(=O)c1ccccn1 | 12% | 
59 | CCOC(=O)C1(Cc2ccccc2C)CCCN(C(=O)CCc2c(C)noc2C)C1 (stereo not drawn) | 0.805% | 
60 | CCCC(=O)N1CCN(c2nnc(-c3ccc(C)cc3)c3ccccc23)CC1 | -1.39% | 
61 | CC1CCN(C(=O)c2ccccc2NC(=O)Cc2ccccc2)CC1 | -2.62% | 
62 | CCN(CC)c1ccc(C(=O)N/N=C/c2ccc(N3CCOCC3)cc2)cc1 | 0.331% | 
63 | CCc1ccc(Nc2nnc(SCC(=O)c3ccc4c(c3)NC(=O)CO4)s2)cc1 | -30.9% | 
64 | COc1ccc(C(=O)/C=C/c2ccc(OC3CSC3)cc2)cc1 | 1.39% | 
65 | COc1ccc(C(=O)CSc2nc(C)cc(C)n2)cc1[N+](=O)[O-] | -0.448% | 
66 | CCC(=O)c1cc(F)ccc1OCC(=O)Nc1ccc2c(c1)OCCO2 | 1.71% | 

Row | Structure (SMILES) | activation, negative = inhibition | Potency
67 | O=C(c1ccco1)N1CCN(C(=O)c2cc(-c3ccccc3F)no2)CC1 | 26.7% | 
68 | O=C(Nc1cccnc1Cl)c1cc(-c2cccc(Cl)c2)on1 | -1.17% | 
69 | Cc1ccc(OCc2cc(C(=O)N(C)CCc3ccccc3)no2)cc1C |  | 3.98 µM (active)
70 | C/C(=N\Nc1ccc(S(N)(=O)=O)cc1[N+](=O)[O-])c1cccs1 | 8.35% | 
71 | O=C(c1ccc(Cl)cc1)c1cnc(Nc2ccccc2)s1 |  | 3.98 µM (active)
72 | COc1ccc(NS(=O)(=O)c2cc(NC(=O)COc3ccccc3F)ccc2OC)cc1 | 1.94% | 
73 | CC(=O)c1cccc(S(=O)(=O)N2CCC(n3nnc4cc(F)ccc43)CC2)c1 | -2.95% | 
74 | O=C(NCCc1c[nH]c2ccccc12)c1cc2ccccc2oc1=O |  | 3.98 µM (active)
75 | O=C(NCCc1cccc(F)c1)C1CCCN(c2nc3ccccc3s2)C1 (stereo not drawn) | 11.3% | 
76 | O=C(CCNS(=O)(=O)c1ccccc1C(F)(F)F)Nc1ccncc1 | -2.35% | 
77 | Cc1ccc(C(CC(=O)O)NC(=O)c2ccc(S(=O)(=O)N3CCCC3)cc2)cc1 (stereo not drawn) | -1.46% | 
78 | CN(C)S(=O)(=O)c1cccc(NC(=S)N/N=C/C(=O)c2ccccc2)c1 | -3.18% | 
79 | CCCCC(CC)C(=O)Nc1ccc(Cl)cn1 (stereo not drawn) | -2.96% | 
80 | O=C(/C=C(O)/C=C/c1ccc(O)cc1)/C=C/c1ccc(O)cc1 | -2.14% | 
81 | Cc1noc(C)c1-c1ccc2ncnc(NC(C)c3ccco3)c2c1 (stereo not drawn) | -2.48% | 
82 | C/C(=N\NS(=O)(=O)c1ccc(Br)cc1)c1cccs1 | -7.45% | 
83 | COc1ccccc1OCC(=O)OCn1c(SC)nnc(C)c1=O | -2.91% | 
84 | COc1ccc(C(=O)Nc2ccc(F)cc2F)cc1 |  | 2.51 µM (active)
85 | Clc1cccc(N=C2NN=C(c3ccc4c(c3)OCCO4)CS2)c1 |  | 3.55 µM (active)
86 | CCc1ccc(CN(C)C(C)C(=O)Nc2ccc(S(=O)(=O)N3CCCC3)cc2)cc1 (stereo not drawn) | -0.394% | 
87 | COc1ccc(OC)c(-c2csc(-c3cccs3)n2)c1 | 5.35% | 
88 | COc1ccc(C(=O)Cc2cnn(-c3ccccc3)c2)c(O)c1 |  | 3.16 µM (active)

Row | Structure (SMILES) | activation, negative = inhibition | Potency
89 | COn1c(-c2ccc(Cl)cc2Cl)nc2ncccc21 | -2.3% | 
90 | O=C(Nc1ccc(O)cc1)c1ccc(NC(=O)c2ccco2)cc1 | 29.1% | 
91 | Cc1ccc(C)c(NC(=O)c2ccc3nccnc3c2)c1 | 9.71% | 
92 | CCOc1ccc(OCC(=O)OC(C)C(=O)NC2CCCCC2C)cc1 (stereo not drawn) | -4.77% | 
93 | CCN(CC)S(=O)(=O)c1ccc(N2CCOCC2)c(NC(=O)C(C)Oc2ccc(F)cc2)c1 (stereo not drawn) | -5.04% | 
94 | CC1CCN(c2ccc(-c3ccc(NC(=O)c4ccco4)cc3)nn2)CC1 |  | 3.55 µM (active)
95 | CC1(C)O[C@@H]2[C@H](O1)[C@@H](COS(=O)(=O)O)O[C@H]2n1cnc2c(=O)[nH]cnc21 | -4.21% | 
96 | Cc1ccc(OS(=O)Nc2cccc3nccnc23)cc1 (stereo not drawn) | 7.91% | 
97 | COc1ccc(Cc2nc3ccc(C(=O)N4CCC(N(C)C)C4)cc3o2)cc1 (stereo not drawn) | 1.21% | 
98 | Cc1cccn2c(=O)nc(SCC(=O)NCc3ccccc3Cl)nc12 | -0.952% | 
99 | O=C(CSc1ccccc1)Nc1cccc(S(=O)(=O)N2CCCCC2)c1 | -0.555% | 
100 | COCCN(C(=O)CSCc1ccc(C)cc1)c1c(N)n(CC(C)C)c(=O)[nH]c1=O | -0.278% | 
101 | O=C(COC(=O)Cn1[nH]c(=O)c2ccccc2c1=O)Nc1ncc(Cl)cc1Cl | -0.89% | 
102 | Cc1nc(/N=C(\N)NC(=O)NC2CCCCC2)nc2ccccc12 | -23.8% | 
103 | Cc1cccc(N(Cc2ccccc2)C(=O)c2ccccc2F)c1 | 8.75% | 
104 | O=C(/C=C/c1ccc(N2CCOCC2)cc1)c1ccccc1 |  | 4.47 µM (active)
105 | O=C(c1ccc(F)cc1)n1cc(C(=S)N2CCOCC2)c2ccccc21 | -0.854% | 
106 | C=CCN(CC=C)C(=O)CN1C(=O)c2ccccc2C1=O | 2.95% | 
107 | CN(Cc1ccccc1)S(=O)(=O)c1nnc(NC(=O)c2ccccc2F)s1 | 0.085% | 
108 | COc1cc(OC)cc(-c2nnc(N(C)C(=O)c3ccncc3)s2)c1 | 9.75% | 
